We go through eight compounds from PubChem BioAssay (Tox21).

Values without a mark were called inactive. Results filed as inconclusive are left out. The source made the active and inactive calls. Unless noted, calls come from the whole dose curve.

Test [1] in a line: Nuclear factor erythroid 2-related factor 2/antioxidant responsive element (Nrf2/ARE) small molecule agonists: qHTS cell viability counter screen in human keratinocytes (AID 1919968; active = well fitted curve in the direction sought with a large enough effect in the repeat runs; an effect the other way counts as inactive or inconclusive; note: nearly all actives have a fitted effect of over 55% in size; note: potency is the fitted concentration of half-maximal effect). The essentials:
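Stably transfected HaCaT (KeratinoSens), 1,500/well. Test agents in DMSO were applied for 23 h, 37 C/5% CO2. CellTiter-Fluor was incubated 1 h before the fluorescence read.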
(In general: qHTS replaces the single test concentration by a dilution series.)

Test [2] in a line: Nuclear factor erythroid 2-related factor 2/antioxidant responsive element (Nrf2/ARE) small molecule agonists: luciferase reporter gene qHTS assay in human keratinocytes (AID 1919969). Note: nearly all actives have a fitted effect of over 35% in size. Note: potency is the fitted concentration of half-maximal effect. In general terms: A reporter such as luciferase makes a cellular process visible.
The target of test [3] is Gonadotropin-releasing hormone receptor (Homo sapiens) (UniProt P30968). The test is described as follows: Human gonadotropin-releasing hormone receptor (GnRHR) small molecule agonists, calcium flux assay in GnRHR-HEK293 cells (AID 1920063). Note: nearly all actives have a fitted effect of over 35% in size. The essentials:
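Stable human GnRHR HEK293 line. 18 h plating, then calcium dye for 1 h at 37 C. Agonist-mode compound addition from DMSO stocks; fluorescence monitored 3 min.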
Background: Calcium flux is commonly read through the fluorescence of an indicator in the cells.

The target of test [4] is KiSS-1 receptor (Homo sapiens) (UniProt Q969F8). Briefly: Human kisspeptin (KISS1R) small molecule agonists, calcium flux assay in KISS1R-HEK293 cells (AID 1920064; active = well fitted curve in the direction sought with a large enough effect in the repeat runs; an effect the other way counts as inactive or inconclusive). The essentials:
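After overnight (18 h) culture at 37 C/5% CO2, human KISS1R-HEK293 cells received calcium dye for 1 h, then test compound; emission at 540 nm (excitation 480 nm) was tracked for 3 min.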

Test [5] is described as follows: G protein-coupled receptor (GPCR) small molecule agonists, calcium flux assay: HEK293 wild type cell line counter screen (AID 1920065). In outline:
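Following 18 h incubation at 37 C/5% CO2, plates got calcium dye for 1 h; compounds, ATP or DMSO were then pinned in and fluorescence followed kinetically (480/540 nm).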

Test [6] can be described thus: p53 small molecule agonists, cell-based qHTS assay with rat liver microsomes (AID 1963578). In outline: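 Read-out is beta-lactamase reporter fluorescence (LiveBLAzer, 2 h, room temperature, dark) in p53RE-bla cells treated 16 h at 37 C with compound, rat liver microsomes and NADPH, both 0.5 mg/mL final.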
The nature of test [7]: p53 small molecule agonists, cell-based qHTS assay with human liver microsomes: qHTS cell viability counter screen (AID 1963579). Note: nearly all actives have a fitted effect of over 45% in size. In outline: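 Cells carrying the p53 response-element beta-lactamase reporter are treated for 16 h at 37 C with test compounds in the presence of human liver microsomes and NADPH (both 0.5 mg/mL final); ATP-based CellTiter-Glo luminescence then reports viability.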

A short description of test [8]: p53 small molecule agonists, cell-based qHTS assay with rat liver microsomes: qHTS cell viability counter screen (AID 1963580). Note: nearly all actives have a fitted effect of over 45% in size. The essentials: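 Luminescent ATP readout (CellTiter-Glo, 30 min at room temperature) reports viability of p53RE-bla HCT-116 cells after 16 h at 37 C with test compounds under metabolic activation by rat liver microsomes and NADPH at 0.5 mg/mL final each.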

The nature of test [9]: p53 small molecule agonists, cell-based qHTS assay: qHTS cell viability counter screen (AID 1963581). Note: nearly all actives have a fitted effect of over 45% in size. In outline:
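qHTS counter screen: 16 h compound exposure at 37 C of p53RE-bla HCT-116 cells (4,000 per well, seeded 5 h prior), cell viability by ATP luminescence.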

A short description of test [10]: p53 small molecule agonists, cell-based qHTS assay (AID 1963582; active = well fitted activation curve with a large enough effect in the signal ratio in the repeat runs, not every such curve was filed as active; the % refers to the signal ratio). In outline: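 Measured: fluorescence from cleaved LiveBLAzer substrate. System: p53RE-bla cells, 16 h compound treatment at 37 C, 2 h substrate step at room temperature.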
For test [11], the target named is 5-hydroxytryptamine receptor 2A (Homo sapiens) (UniProt P28223). The test is described as follows: 5-hydroxytryptamine receptor 2A (HTR2A) small molecule antagonists, cell-based qHTS assay (AID 1963586). Note: nearly all actives have a fitted effect of over 45% in size. The essentials:
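CHO cells stably expressing human HTR2A were plated for 18 h at 37 C, then loaded with calcium dye for 1 h. Compounds were preincubated 5 min at room temperature before DOI (4 nM solution) was added. Kinetic fluorescence was read for 3 min.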

Test [12] has the same target. The test is described as follows: 5-hydroxytryptamine receptor 2A (HTR2A) small molecule agonists, cell-based qHTS assay (AID 1963587). Note: nearly all actives have a fitted effect of over 30% in size. The essentials:
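HTR2A-CHO cells, plated 18 h at 37 C/5% CO2, dye-loaded 1 h at 37 C; compounds in DMSO added by pin tool (agonist mode). Intracellular calcium flux read as kinetic fluorescence on FDSS over 2 min at 1 s intervals.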

A short description of test [13]: cAMP Responsive Elements (CRE) small molecule antagonists, cell-based qHTS assay (AID 1963591; active = well fitted inhibition curve with a large enough effect in the signal ratio in the repeat runs, not every such curve was filed as active; the % refers to the signal ratio). In outline:
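Reporter line CRE-bla HEK 293T in dialyzed-FBS DMEM; cells preincubated 18 h, treated 3 h with compound plus NKH477 (0.25 uM final); LiveBLAzer FRET, 2 h RT.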

Test [14] addresses Beta-2 adrenergic receptor (Homo sapiens) (UniProt P07550). Briefly: Adrenergic beta2 receptor (ADRB2) small molecule antagonists, cell-based qHTS assay (AID 1963592). Note: series mostly up to about 92 µM; nearly all actives have a fitted effect of over 50% in size. The essentials:
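Assay format: CHO-ADRB2 cells, 18-20hr seeding at 37C/5% CO2, then compound plus 1nM isoproterenol agonist mix for 0.5hr RT. Homogeneous time-resolved fluorescence cAMP detection after 1hr, expressed as 665/615 nm ratio.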

Test [15] has as its target D(2) dopamine receptor (Homo sapiens) (UniProt P14416). The test is described as follows: Dopamine D2 receptor (DRD2) small molecule agonists, cell-based qHTS assay (AID 1963594). Note: nearly all actives have a fitted effect of over 35% in size. The essentials:
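HEK293 cells stably expressing DRD2 were cultured 24 h at 37 C, then given Ro20-1724 (0.1 mM final) and compounds for 10 min at room temperature. NKH477 (200nM) was then added for 30 min. cAMP was read by HTRF.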

Test [16] shares this target. Briefly: Dopamine D2 receptor (DRD2) small molecule antagonists, cell-based qHTS assay (AID 1963595; active = well fitted inhibition curve with a large enough effect in the signal ratio in the repeat runs, with a control signal flat; the % refers to the signal ratio). In outline:
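Stable D2 receptor HEK293 line, 24 h after seeding. Compound preincubated 10 min, then quinpirole (12 nM) with forskolin analogue NKH477 (200 nM), 30 min, room temperature. Detection by time-resolved FRET of cAMP.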

The target in test [17] is Muscarinic acetylcholine receptor M1 (Homo sapiens) (UniProt P11229). The test is described as follows: Cholinergic receptor muscarinic 1 (CHRM1) small molecule antagonists, cell-based qHTS assay (AID 1963588). Note: nearly all actives have a fitted effect of over 40% in size. In outline:
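Compounds were tested at 15 concentrations in three independent runs. Dye-loaded CHRM1-CHO cells were exposed 5 min at room temperature before stimulation by acetylcholine added at 50nM. Intracellular calcium was read kinetically on FDSS for 3 min.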

For test [18] the target is unchanged. Briefly: Cholinergic receptor muscarinic 1 (CHRM1) small molecule agonists, cell-based qHTS assay (AID 1963589). Note: nearly all actives have a fitted effect of over 35% in size. The essentials:
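Kinetic fluorescence (1 s intervals) of calcium-sensitive dye in human M1 CHO cells after compound addition; cells pre-incubated 18 h at 37 C/5% CO2 and dye-loaded 1 h.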

The nature of test [19]: cAMP Responsive Elements (CRE) small molecule agonists, cell-based qHTS assay (AID 1963590). The essentials:
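Test agents in DMSO were incubated 3 h at 37 C/5% CO2 with CRE-bla HEK 293T cells seeded 18 h earlier; LiveBLAzer B/G FRET substrate was added and read after 2 h at room temperature.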

Test [20] concerns the target Beta-2 adrenergic receptor (Homo sapiens) (UniProt P07550). Briefly: Adrenergic beta2 receptor (ADRB2) small molecule agonists, cell-based qHTS assay (AID 1963593).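 Note: CHO cells stably overexpressing human ADRB2.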 The essentials:
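CHO cells stably over-expressing ADRB2 were plated overnight at 37C, then dosed with compounds plus a stimulation mix containing 100uM IBMX and 25uM Ro-20-1724 for 0.5hr at room temperature. cAMP was measured by HTRF competition, 1hr.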
% is set by controls: 0 for no effect and ±100 for the full control effect.

Chain of 5-hydroxytryptamine receptor 2A (Homo sapiens) (P28223 whole entry, looked up): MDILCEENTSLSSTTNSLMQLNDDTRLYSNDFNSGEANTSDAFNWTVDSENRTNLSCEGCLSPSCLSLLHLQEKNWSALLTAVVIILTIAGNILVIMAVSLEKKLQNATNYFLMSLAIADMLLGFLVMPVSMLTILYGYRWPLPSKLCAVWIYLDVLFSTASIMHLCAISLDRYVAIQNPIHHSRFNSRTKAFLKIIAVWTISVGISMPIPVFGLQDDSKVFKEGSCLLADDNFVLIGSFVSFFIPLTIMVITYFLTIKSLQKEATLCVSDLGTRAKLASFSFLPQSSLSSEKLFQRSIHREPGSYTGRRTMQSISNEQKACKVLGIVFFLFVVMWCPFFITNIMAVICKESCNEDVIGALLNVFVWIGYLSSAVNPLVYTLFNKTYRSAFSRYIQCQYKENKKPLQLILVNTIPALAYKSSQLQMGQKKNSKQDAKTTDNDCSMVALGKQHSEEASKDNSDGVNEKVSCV
Chain of Beta-2 adrenergic receptor (Homo sapiens) (P07550 whole entry, looked up): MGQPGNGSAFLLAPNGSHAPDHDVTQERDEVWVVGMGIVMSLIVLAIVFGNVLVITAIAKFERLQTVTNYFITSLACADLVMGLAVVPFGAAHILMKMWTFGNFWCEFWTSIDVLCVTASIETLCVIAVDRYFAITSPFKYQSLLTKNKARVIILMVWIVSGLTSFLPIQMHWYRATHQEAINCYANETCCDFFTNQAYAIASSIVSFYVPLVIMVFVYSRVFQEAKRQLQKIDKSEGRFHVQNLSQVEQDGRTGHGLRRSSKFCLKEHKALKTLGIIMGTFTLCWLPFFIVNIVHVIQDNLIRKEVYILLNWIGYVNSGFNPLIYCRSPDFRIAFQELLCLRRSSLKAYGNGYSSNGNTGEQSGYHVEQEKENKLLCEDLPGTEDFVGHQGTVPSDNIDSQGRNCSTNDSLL
Chain of Muscarinic acetylcholine receptor M1 (Homo sapiens) (P11229 whole entry, looked up): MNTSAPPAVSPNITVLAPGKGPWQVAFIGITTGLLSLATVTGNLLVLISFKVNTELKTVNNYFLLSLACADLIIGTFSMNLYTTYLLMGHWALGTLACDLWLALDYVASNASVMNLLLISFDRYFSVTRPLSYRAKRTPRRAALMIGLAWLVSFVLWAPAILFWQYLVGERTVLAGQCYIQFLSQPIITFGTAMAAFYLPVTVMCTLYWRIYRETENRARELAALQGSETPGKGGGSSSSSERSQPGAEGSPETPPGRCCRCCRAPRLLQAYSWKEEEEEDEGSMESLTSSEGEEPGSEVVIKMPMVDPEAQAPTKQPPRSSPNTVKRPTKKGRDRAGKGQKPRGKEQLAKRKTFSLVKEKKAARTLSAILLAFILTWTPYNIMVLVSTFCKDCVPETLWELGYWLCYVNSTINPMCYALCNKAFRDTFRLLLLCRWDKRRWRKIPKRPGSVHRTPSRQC
Chain of D(2) dopamine receptor (Homo sapiens) (P14416 whole entry, looked up): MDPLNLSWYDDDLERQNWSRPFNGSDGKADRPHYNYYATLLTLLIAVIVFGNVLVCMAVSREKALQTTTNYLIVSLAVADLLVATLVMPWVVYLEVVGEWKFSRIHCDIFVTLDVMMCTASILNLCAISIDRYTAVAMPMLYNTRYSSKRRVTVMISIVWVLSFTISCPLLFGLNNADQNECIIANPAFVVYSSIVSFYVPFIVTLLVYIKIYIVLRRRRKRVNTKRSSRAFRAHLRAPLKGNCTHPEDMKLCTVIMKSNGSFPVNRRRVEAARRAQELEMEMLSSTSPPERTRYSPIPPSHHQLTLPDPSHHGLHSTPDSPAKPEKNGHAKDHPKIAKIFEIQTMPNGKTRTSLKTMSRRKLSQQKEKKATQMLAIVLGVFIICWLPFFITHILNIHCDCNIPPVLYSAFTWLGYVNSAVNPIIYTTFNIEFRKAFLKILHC
Chain of KiSS-1 receptor (Homo sapiens) (Q969F8 whole entry, looked up): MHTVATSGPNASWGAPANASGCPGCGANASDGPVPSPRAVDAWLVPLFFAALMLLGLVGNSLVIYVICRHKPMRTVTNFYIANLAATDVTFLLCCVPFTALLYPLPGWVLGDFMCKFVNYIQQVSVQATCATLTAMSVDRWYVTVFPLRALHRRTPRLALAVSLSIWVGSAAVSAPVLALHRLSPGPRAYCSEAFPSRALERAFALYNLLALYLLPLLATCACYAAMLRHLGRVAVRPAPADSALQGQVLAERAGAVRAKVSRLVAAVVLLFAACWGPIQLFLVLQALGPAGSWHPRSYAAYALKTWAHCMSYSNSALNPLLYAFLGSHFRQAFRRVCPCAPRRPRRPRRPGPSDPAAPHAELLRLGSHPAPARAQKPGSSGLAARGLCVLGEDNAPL
Chain of Gonadotropin-releasing hormone receptor (Homo sapiens) (P30968 whole entry, looked up): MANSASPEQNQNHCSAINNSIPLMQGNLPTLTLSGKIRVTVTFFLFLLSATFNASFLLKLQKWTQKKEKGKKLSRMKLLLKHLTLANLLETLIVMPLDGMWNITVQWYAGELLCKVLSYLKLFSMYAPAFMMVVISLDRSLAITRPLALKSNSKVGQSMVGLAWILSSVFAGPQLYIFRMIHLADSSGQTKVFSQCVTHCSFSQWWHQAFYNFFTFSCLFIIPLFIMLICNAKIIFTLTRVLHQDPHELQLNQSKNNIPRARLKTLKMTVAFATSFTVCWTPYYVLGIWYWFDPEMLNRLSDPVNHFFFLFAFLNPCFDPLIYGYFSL

`Cc1ccc2oc(CN(Cc3ccccc3)C(=O)Nc3c(F)cc(F)cc3F)c(-c3ccc(Cl)cc3)c2c1`: the Potency result in test [1], in [2], in test [3], in test [6], in test [7] and in test [8] was “inactive” each time. Besides, the Potency result in [9], in [10], in test [11], in test [12], in test [13] and in test [14] was “inactive” throughout. In addition, the Potency entry in [15] and in test [16] was “inactive” in each case. Moreover, the result in [4] and in test [5] was inactive.

For `O=c1[nH]sc2cc(Cl)ccc12`, the Potency is 18.8 µM (active) in test [1] and 13.3 µM (active) in test [2]. In addition, the Potency entry in [3], in [8], in [9], in [11], in test [17] and in [18] was “inactive” throughout. In addition, the Potency entry in [15] and in test [16] was “inactive” in each case. Further, the result in [4] and in test [5] was inactive.

In the case of `CN=C(N)NC(=O)Nc1c(C)cccc1C`, the Potency entry in test [1], in [2], in test [3], in test [6], in test [7] and in [8] was “inactive” throughout. Further, the Potency result in test [9], in test [10], in [17], in test [18], in test [19] and in test [13] was “inactive” each time. Moreover, the Potency result in [14], in [15] and in [16] was “inactive” throughout. Moreover, the result in test [4] and in [5] was inactive.

On to `CC(C)Cn1cnc2c(N)nc3ccccc3c21`, for which the activity change, negative = cytotoxicity in [1] was -5.63% [at 19 µM]. In test [2], the activity, positive = activation was 7.96% [at 19 µM]. Besides, the activity change in test [3] is -1.43% [at 11.8 µM, hits give high values]. Further, the activation in test [4] was 1.32% [at 15.8 µM]; in test [5], -0.0034% [at 11.8 µM]; in [19] it was 3.84% [at 19 µM]. The activity change, negative = inhibition in [14] is -12.1% [at 19 µM].

In the case of `CC/C(=C\C(=N/O)C(N)=O)C(C)[N+](=O)[O-]` (stereo not given), the Potency result in [1], in [2], in test [3], in test [8], in [9] and in [10] was “inactive” each time. Further, the Potency entry in test [11], in [12], in test [17], in test [18], in test [19] and in test [13] was “inactive” in each case. The Potency result in test [15] and in test [16] was “inactive” in each case. The result in test [4] and in test [5] was inactive.

For the compound `CC(=O)N(CC(O)CN(C(C)=O)c1c(I)c(C(=O)NCC(O)CO)c(I)c(C(=O)NCC(O)CO)c1I)c1c(I)c(C(=O)NCC(O)CO)c(I)c(C(=O)NCC(O)CO)c1I` (stereo not given), the Potency result in test [1], in [2], in [3], in test [6], in test [7] and in [8] was “inactive” in each case. Also, the Potency result in [9], in test [10], in test [12], in [17], in test [18] and in [19] was “inactive” throughout. For the same compound, the Potency entry in test [13], in test [14], in test [20], in test [15] and in [16] was “inactive” each time. The result in test [4] and in test [5] was inactive.

On to `C/C=C\C/C=C/CCCCCCCCOC(C)=O`, for which the Potency result in test [1], in test [3], in [8], in test [9], in test [11] and in test [12] was “inactive” each time. Further, the Potency entry in [17], in test [18], in test [14], in [20], in [15] and in [16] was “inactive” each time. The Potency in [2] was 68.6 µM (active). The outcome in [4] and in [5] was inactive.

Turning to `Cc1ccnc(N)c1`, the Potency result in test [1], in test [2], in [3], in test [6], in [7] and in test [8] was “inactive” in each case. In addition, the Potency result in test [9], in test [10], in test [11], in test [12], in [17] and in test [18] was “inactive” each time. Further, the Potency result in [19], in test [14], in test [15] and in [16] was “inactive” in each case. Besides, the result in test [4] and in [5] was inactive.
